Platelet DG rel – platelet dense granule release activity. inhibition, %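 (compounds screened at 7.5 µM in platelet-rich plasma)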. 300,000 tested, 0.22% active. AID 1663. human platelet-rich plasma, SFLLRN dense granule ATP release, luminescence;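 active means mean replicate score, as percent of positive control, at or above 50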
GRK2 inh – blocks RNA aptamer binding to human GRK2; bead flow cytometry, FAM-aptamer displacement from GRK2; inhibition of aptamer binding, % at 10 µM; 330,000 tested, 0.59% active; AID 488847;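 active means inhibition of aptamer binding above 40%, roughly 3 SD of noise, on plates passing a quality check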;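 further: median bead fluorescence of bound FAM aptamer so fluorescent compounds give negative values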
NTR1 ag – NTR1 (human) agonism; NTR1-U2OS beta-arrestin-GFP spot imaging, agonist mode; activation, % at 20 µM; 330,000 tested, 0.17% active;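 active means activation at or above 40% of the spot to cytoplasm intensity ratio, with at least 20 cells analyzed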;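 further: 0% = DMSO without peptide and 100% = 100 nM NTR1 peptide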
Target sequence (P30989 whole entry, looked up): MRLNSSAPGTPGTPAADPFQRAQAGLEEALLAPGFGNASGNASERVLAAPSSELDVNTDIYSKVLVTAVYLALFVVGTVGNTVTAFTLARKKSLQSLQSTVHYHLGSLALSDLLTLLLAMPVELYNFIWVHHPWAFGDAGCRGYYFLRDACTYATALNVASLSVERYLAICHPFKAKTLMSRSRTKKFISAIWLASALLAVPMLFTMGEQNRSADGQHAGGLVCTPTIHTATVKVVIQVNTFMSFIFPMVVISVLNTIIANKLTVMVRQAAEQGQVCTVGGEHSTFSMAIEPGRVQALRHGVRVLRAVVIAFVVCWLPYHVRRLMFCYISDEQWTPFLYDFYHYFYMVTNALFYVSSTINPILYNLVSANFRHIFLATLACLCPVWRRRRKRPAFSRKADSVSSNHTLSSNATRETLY
MIN6 prolif – induces beta-cell replication in MIN6 cells. 330,000 tested, 0.29% active. proliferation, % at 10 µM. AID 2380. MIN6 cells proliferation, ATPlite luminescence, 48 h; cells starved in 0.2% serum; 100% = growth in 10% serum;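 active means compounds whose signal lies at least 3.5 SD above the mean of all wells on their plate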;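 further: 0% = DMSO-treated cells in low-serum medium and 100% = 10% serum control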
GRK2 inh confirm – human GRK2 inhibition confirmation, cherry pick 1; shares compounds with GRK2 inh; 2,000 tested, 4% active; bead-bound GRK2, FAM-aptamer displacement, flow cytometry; AID 504451; aptamer displacement, % at 10 µM;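 active means aptamer displacement above 40%, near three times the noise of non-fluorescent compounds, on plates passing quality checks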;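 further: negative values mostly reflect intrinsic compound fluorescence rather than true enhancement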
Aptamer quench – counter-screen for GRK2 aptamer inhibitors: fluorescent aptamer quenchers; 110 tested, under 10 active; shares compounds with GRK2 inh; fluorescence change (kMESF span), kMESF (no concentration beside the values); Fluorescent RNA aptamer beads, quenching, flow cytometry; hits give high values;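 active means compounds whose bead fluorescence drops by more than 37 kMESF across the dose range, marking them as dye quenchers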
FAM quench CP1 – quenches fluorescent RNA aptamer, GRK2 hit artifact; shares compounds with GRK2 inh; Carboxyfluorescein RNA aptamer on beads, flow cytometry quenching; hits give low values; fluorescence response (% of DMSO), % at 10 µM; 2,000 tested, under 10 active; AID 504580;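 active means compounds that quench the bead-bound fluorescent RNA probe, cutting fluorescence to under half of the solvent control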;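 further: counterscreen run without GRK2 so only probe quenching by compound is measured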
GRK2 CP2 – human GRK2 inhibition confirmation, cherry pick 2. shares compounds with GRK2 inh. bead-bound GRK2, FAM-aptamer displacement, flow cytometry. inhibition of aptamer binding, % at 10 µM. 360 tested, under 10 active;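 active means inhibition of aptamer binding above 40%, about triple the noise seen with nonglowing compounds, on plates passing quality control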;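 further: negative values mostly come from compounds that fluoresce themselves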
FAM quench CP2 – counter-screen for GRK2 binding hits: quenchers of fluorescent RNA aptamer; shares compounds with GRK2 inh; carboxyfluorescein RNA aptamer beads, flow cytometry quenching; hits give low values; fluorescence response vs DMSO, % at 10 µM; 360 tested, under 10 active; AID 588494;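 active means response vs DMSO under 50%, meaning signal dropped by over half, treated as fluorescence quencher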;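 further: labelled aptamer on streptavidin beads without GRK2 as a quench counter-screen; 100% = bead fluorescence of DMSO wells and lower means quenching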
FAM quench DR – aptamer fluorescence quenching in GRK2 powder counter-screen. shares compounds with GRK2 inh. Bead-bound FAM RNA aptamer fluorescence quenching, flow cytometry; hits give low values. fluorescence ratio to DMSO, % at 11.1 µM. 35 tested, under 10 active. AID 588496;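 active means compounds that dim the fluorescent label, raw bead signal shifting by over 33 units between lowest and highest dose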
Numbers without * were called inactive; . = no result shown. An excerpt weighted towards active compounds, which were near 1.2% of everything screened.

SMILES	Platelet DG rel	GRK2 inh	NTR1 ag	MIN6 prolif	GRK2 inh confirm	FAM quench CP1	others
CCCN1CCN(C(=O)C2CCN(S(=O)(=O)c3c(C)noc3/C=C/c3ccc(C)cc3)CC2)CC1	-23	77*	4	-4	-4	106
COc1ccc(N(C)C(=O)CCS(=O)(=O)c2cccc3nonc23)c(OC)c1	0	0	-1	0	.	.	GRK2 CP2=-21;FAM quench CP2=101
COc1ccc(NC(=O)C2=CC(c3ccc(C)cc3)=NS(=O)(=O)N2C)cc1	-2	54*	2	-3	1	98
COc1ccc(N(C(=O)c2ccco2)C(C(=O)NC2CCCC2)c2ccncc2)cc1 (configuration not stated)	5	83*	0	4	0	99
O=C(NNC(=S)Nc1ccccc1)NNC(=S)Nc1ccccc1	2	2	1	-3	.	.
CCCCNC(=O)CNC(=O)c1nn(-c2ccc(OC)c(Cl)c2)c(=O)c2ccccc12	-4	0	2	-2	4	101
CC(=O)c1cccc(NC(=O)c2cnn(-c3ccccc3)c2C)c1	8	0	0	-2	6	97
Cc1nc2ccc(NC(=O)[C@H](C)N3C(=O)C4CC=CCC4C3=O)cc2s1 (some centres not stated)	.	5	-2	2	.	.
NC(=O)c1cc[n+](CC2=C(C(=O)O)N3C(=O)[C@@H](NC(=O)C(c4ccccc4)S(=O)(=O)[O-])[C@H]3SC2)cc1 (some centres not stated)	0	85*	-2	2	99*	96	Aptamer quench=-7.8
COc1ccc(Cl)cc1C(=O)Nc1cccc(-c2ccc3nncn3n2)c1	-2	60*	-2	3	17	96
CN(CC(=O)Nc1ccccc1Cl)C(=O)Cn1cc(C(F)(F)F)cc(Cl)c1=O	-7	0	2	-2	.	.
Cc1cc(C)c(CN2CCN(C(=O)Cn3cnc(C(=O)Nc4ccc(C)c(C)c4)n3)CC2)c(C)c1	.	5	14	.	.	.
CCC(C(=O)NCc1ccccn1)n1c2ccccc2c2nc(=O)cc(C)n21 (configuration not stated)	-15	0	1	2	.	.
Cc1cc(C)nc(NC(=NCCc2c[nH]c3ccccc23)NC(=O)Nc2ccccc2)n1	-5	0	5	-4	.	.
O=C(CCSCCC(=O)N1CCCC1)N1CCCC1	-7	45*	-3	-1	-4	96
Cc1c(Cl)cccc1NC(=S)Nc1ccc(S(=O)(=O)Nc2ncccn2)cc1	.	1	-2	-5	.	.
CSc1ccc(CNC(=O)C2CCC(=O)N(CCc3cccc(F)c3)C2)cc1 (configuration not stated)	-15	0	0	-2	.	.
Nc1ccc2nc(-c3cccc(-c4nc5ccc(N)cc5[nH]4)c3)[nH]c2c1	-11	99*	0	-6	-53	90
CCC(C)(C)NC(=O)CN(Cc1cccs1)C(=O)C(=O)Nc1ccc2c(c1)OCCO2	-8	74*	1	2	2	88
Cc1oc(-c2ccc(Cl)cc2)nc1CN1CCCC(C(=O)NCc2ccco2)C1 (configuration not stated)	2	3	2	-6	-2	97
Cc1nc2cc(C(=O)N3CCc4ccccc43)ccc2n1-c1ccc(F)c(F)c1	-4	93*	4	-5	.	.	GRK2 CP2=-12;FAM quench CP2=100
CC(=O)c1cccc(NC(=O)c2cccc(NC(=O)c3ccco3)c2)c1	-1	6	0	-3	.	.
COc1ccccc1N1CCN(C(=O)c2ccc(S(=O)(=O)N3CCCCCC3)cc2)CC1	1	1	2	-1	-2	97
CCOC(=O)c1ccccc1NC(=O)Cc1c(C(=O)O)n(C)c2ccccc12	4	50*	0	0	-2	95
C=CCOC(=O)CSCC(NC(=O)OC(C)(C)C)C(=O)OCC (configuration not stated)	-3	86*	0	0	1	105
SMILES	Platelet DG rel	GRK2 inh	NTR1 ag	MIN6 prolif	GRK2 inh confirm	FAM quench CP1	others
CCCN1C2CCCC1CC(NC(=O)c1ccccc1Br)C2 (configuration not stated)	-1	3	0	-1	.	.
NC(=O)C(=O)N/N=C/c1cccc(C(F)(F)F)c1	-6	61*	-1	-2	0	101
CCn1c(O)c(/C=N/N=C/c2ccc(OC)cc2)c2cc(C3=NNC(=O)CC3)ccc21	-2	1	6	1	.	.
CSc1ccccc1C(=O)NCCCn1ccnc1	4	100*	2	-1	2	94
Cc1cc(=O)[nH]c(SCC(=O)NCc2ccco2)n1	6	54*	0	0	94*	99	Aptamer quench=2.1;FAM quench DR=100
CSCC[C@H](NC(=O)Cc1c(C)c2c(cc(C)c3c(C)coc32)oc1=O)C(=O)O	11	97*	0	-3	-5	95
CCN(C(=O)CN1c2ccccc2CC1C)c1c(N)n(Cc2ccccc2)c(=O)[nH]c1=O (configuration not stated)	2	1	0	-1	4	95
COC(=O)c1nccnc1C(=O)Nc1ccccc1N1CCOCC1	-4	0	0	-3	.	.
O=C(O)c1ccccc1C(=O)Nc1c(-c2ccccc2)nc2ccccn12	8	0	-1	0	.	.
CC(NC(=O)c1ccc(C(C)(C)C)cc1)C(c1cccs1)N1CCOCC1 (configuration not stated)	-2	53*	1	-1	.	.	GRK2 CP2=5;FAM quench CP2=102
Cc1nnc(SCC(=O)NC(=O)Nc2ccc3c(c2)OCCO3)n1N	0	46*	0	-3	1	100
COc1cc(C2C(C#N)=C(N)Oc3c2ccc2ccccc32)ccc1OCC(=O)Nc1ccc(C)cc1 (configuration not stated)	7	0	2	-6	1	94
CN(C)S(=O)(=O)c1cccc(NC(=O)CCc2nc3cc(S(=O)(=O)N4CCOCC4)ccc3n2C)c1	9	0	0	-3	.	.
Cc1c(C)c2ccc(OCC(=O)Nc3ccccc3C(N)=O)cc2oc1=O	-3	2	1	3	.	.
O=C(c1ccc(Cl)cc1)n1c(NCc2ccccc2)n[nH]c1=S	8	65*	0	-2	-5	104
COc1ccc(S(=O)(=O)CCC(=O)Nc2cc(C)ccc2OC)cc1	9	0	-1	-3	.	.	GRK2 CP2=-29;FAM quench CP2=104
COc1ccccc1NC(=O)CCS(=O)(=O)c1ccccc1	-3	0	1	0	.	.	GRK2 CP2=-9;FAM quench CP2=102

Screens from PubChem BioAssay.
